Experimental data as given in PMC4336329 (PLoS ONE, 2015).
About 14,000 (4.5%) of roughly 310,000 compounds showed an effect of 50% or more. The effect is printed as a negative number. For the sample, strong results were picked, then their nearest neighbours and some compounds at random.

Molecular target: human ether-à-go-go-related gene (hERG) potassium channel (human, UniProt Q12809)
Experiment: primary screen, population patch clamp on CHO cells stably expressing hERG; higher = less effect of the substance
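Further: peak tail current of the secondary pulse compared with the same well before compound.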

Sequence of human ether-à-go-go-related gene (hERG) potassium channel (Q12809 whole entry, looked up): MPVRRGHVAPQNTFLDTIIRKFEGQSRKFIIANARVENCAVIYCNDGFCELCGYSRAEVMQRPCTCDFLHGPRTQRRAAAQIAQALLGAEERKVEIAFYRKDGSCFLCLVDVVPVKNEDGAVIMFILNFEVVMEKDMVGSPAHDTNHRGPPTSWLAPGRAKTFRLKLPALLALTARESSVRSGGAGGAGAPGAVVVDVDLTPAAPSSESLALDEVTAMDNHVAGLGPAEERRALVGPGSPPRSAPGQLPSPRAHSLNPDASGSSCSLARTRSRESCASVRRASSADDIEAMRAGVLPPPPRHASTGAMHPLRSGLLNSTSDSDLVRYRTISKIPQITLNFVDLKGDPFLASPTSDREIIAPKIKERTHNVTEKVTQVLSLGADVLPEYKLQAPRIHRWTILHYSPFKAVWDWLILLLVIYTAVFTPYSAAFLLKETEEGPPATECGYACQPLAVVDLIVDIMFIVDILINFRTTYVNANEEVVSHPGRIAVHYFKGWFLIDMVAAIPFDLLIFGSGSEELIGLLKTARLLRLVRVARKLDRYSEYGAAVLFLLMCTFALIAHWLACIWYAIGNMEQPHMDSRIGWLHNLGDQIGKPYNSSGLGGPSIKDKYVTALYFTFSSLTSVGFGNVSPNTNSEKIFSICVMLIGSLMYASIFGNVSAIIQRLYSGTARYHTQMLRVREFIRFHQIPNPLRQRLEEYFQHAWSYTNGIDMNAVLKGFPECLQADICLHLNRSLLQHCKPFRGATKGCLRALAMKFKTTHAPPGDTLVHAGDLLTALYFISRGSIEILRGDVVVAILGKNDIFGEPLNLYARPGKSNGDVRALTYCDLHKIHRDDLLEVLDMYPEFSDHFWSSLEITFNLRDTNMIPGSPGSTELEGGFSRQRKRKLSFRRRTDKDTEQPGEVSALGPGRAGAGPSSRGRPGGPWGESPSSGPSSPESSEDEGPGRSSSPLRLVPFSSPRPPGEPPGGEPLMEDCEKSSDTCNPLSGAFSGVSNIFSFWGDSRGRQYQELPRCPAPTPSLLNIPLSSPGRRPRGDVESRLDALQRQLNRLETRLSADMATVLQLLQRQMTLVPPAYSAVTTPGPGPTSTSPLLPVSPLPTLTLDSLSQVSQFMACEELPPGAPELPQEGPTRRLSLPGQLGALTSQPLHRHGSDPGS

In order of rising “hERG current change (%, negative = inhibition) at 10uM” value:
1. S=C(Nc1ccc(Oc2ccccc2)cc1)N(CCCN1CCOCC1)Cc1ccccn1  -70%
2. Fc1ccc(N2CCN(Cc3c[nH]c4ccccc34)CC2)cc1  -68.3%
3. COc1cc(C(C(=O)Nc2c(C)cccc2C)N(C)C(=O)c2ccc(-n3cnnn3)cc2)ccc1O (stereo not drawn)  -67.7%
4. CCc1nn(C(C)C(=O)NCCN2CCN(c3cccc(C)c3C)CC2)c(=O)c2cc3occc3n12 (stereo not drawn)  -65.3%
5. Cc1ccc(CN2CCN(c3cccc4[nH]ccc34)CC2)cc1  -60.4%
6. CCc1ccc(NC(=S)N(CCCN2CCOCC2)Cc2ccccn2)cc1  -56.3%
7. COc1ccccc1N1CCN(Cc2c[nH]c3ccccc23)CC1  -55.8%
8. Fc1ccccc1N1CCN(C2CCN(Cc3c[nH]c4ccccc34)CC2)CC1  -54.5%
9. COc1ccc(NC(=S)N(Cc2ccc(C)cc2)Cc2ccccn2)cc1  -50.5%
10. Cc1cccc(C)c1NC(=O)c1ccc(-n2cnnn2)cc1  -44.2%
11. COc1ccccc1NC(=S)N(Cc1ccc(C)cc1)Cc1ccccn1  -39.1%
12. c1cnc(N2CCN(Cc3c[nH]c4ccccc34)CC2)nc1  -36%
13. COc1cccc(NC(=S)N(Cc2ccc(C)cc2)Cc2ccccn2)c1  -30.2%
14. CCc1ccccc1NC(=S)N(CCCN1CCOCC1)Cc1ccccn1  -25.8%
15. Cc1ccc(NC(=S)N(CCCN2CCOCC2)Cc2ccccn2)cc1  -22.8%
16. c1ccc2c(CN3CCCCCCC3)c[nH]c2c1  -22.4%
17. Cc1cccc(NC(=S)N(CCCN2CCOCC2)Cc2ccccn2)c1  -22.3%
18. O.c1ccc2c(CN3CCN(C4CCCCC4)CC3)c[nH]c2c1  -18.2%
19. N#CC(C#N)=NNc1ccc(S(=O)(=O)N2CCCC2)cc1  -17.8%
20. Cc1cc(C)c(S(=O)(=O)N2CCN(C(=O)C3CCCO3)CC2)c(C)c1 (stereo not drawn)  -17.1%
21. O=C(Nc1cccc(-n2cnnn2)c1)c1ccc(C(F)(F)F)cc1  -15.3%
22. COc1ccc(NC(=S)N(CCCN2CCOCC2)Cc2ccccn2)cc1  -14.4%
23. N#Cc1ccccc1OCC(=O)NCCNC(=O)COc1ccccc1C#N  -10.1%
24. COC(=O)c1cc(C(=O)NNC(=O)c2ccc3c(c2)OCO3)cc([N+](=O)[O-])c1  -7.98%
25. O=[N+]([O-])c1cccc(CN2CCN(c3cccc4[nH]ccc34)CC2)c1  -7.67%
26. COc1ccc(/C=C/C(=O)NC(=S)N2CCN(c3ccccn3)CC2)cc1  -6.85%
27. O=C(CN1CCc2ccccc2C1)Nc1ccccc1N1CCCCCC1.O=C(O)C(=O)O  -5.79%
28. O=C(c1cnn2c(C(F)(F)F)cc(-c3cccs3)nc12)N1CCOCC1  -5.7%
29. COc1ccccc1N1CCN(Cc2ccc(OC)c3ccccc23)CC1  -5.46%
30. CNC(=S)N/N=C/c1cn(Cc2ccc(F)cc2)c2ccccc12  -4.59%
31. CCc1nn(C(C)C(=O)Nc2cccc(C)c2C)c(=O)c2cc3occc3n12 (stereo not drawn)  -0.753%
32. CS(=O)(=O)CCC(C(=O)OCc1ccc(Br)cc1)N1C(=O)c2ccccc2C1=O (stereo not drawn)  -0.0845%
33. O=C(CN(Cc1ccco1)C(=O)c1ccccc1F)Nc1ccccc1C(F)(F)F  2.3%
34. Clc1ccccc1CN1CCN(c2cccc3[nH]ccc23)CC1  3.09%
35. CCOC(=O)C(C)Oc1c(Br)cc(C2NC(=O)NC(C)=C2C(C)=O)cc1OCC (stereo not drawn)  3.1%
36. Cn1ccc(-c2ccccc2)c(C#N)c1=O  3.34%
37. COc1ccccc1N1CCN(C(=O)CCc2c[nH]c3ccccc23)CC1  3.69%
38. CCc1nn(C(C)C(=O)NCCN2CCCCCC2)c(=O)c2cc3occc3n12 (stereo not drawn)  6.27%
39. Cn1c(=O)c2c(n(Cc3ccccc3)c1=O)NC(=O)C2CC(=O)O (stereo not drawn)  12.6%
40. COc1cccc(C(=O)NCCC(=O)NCc2cc(=O)n(C)c(=O)n2C)c1  13.9%
41. COc1cc(C(NC=O)C(=O)Nc2c(C)cccc2C)ccc1O (stereo not drawn)  15.1%
42. c1ccc2c(CN3CCOCC3)c[nH]c2c1  15.1%
43. CC(C)Cn1c(O)c2ccc(C(=O)N=NC(=O)c3cccnc3)cc2c1O  17%
44. Cc1c(Cl)c([N+](=O)[O-])nn1CC(=O)N1CCN(C23CC4CC(CC(C4)C2)C3)CC1  19.9%
45. O=C(NS(=O)(=O)Nc1ccc(Cl)cc1)c1c[nH]c2ccccc12  23.2%
46. Cc1ccc(S(=O)(=O)N(C)C)cc1NC(=S)NCCc1ccccn1  24.2%
47. Cc1cc(=O)oc2cc(OCC(=O)NCCCN3CCCC3=O)ccc12  29.5%
48. Oc1ccc(-c2[nH]ncc2-c2cccc3cccnc23)c(O)c1  32.1%
